Assay results reported in publication PMC5540273 (PLoS ONE, 2017).

system: PIK3CB; details: concentration: 1 μM,replicates: in singlicate; n = 1
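Further: KINOMEscan kinase panel screen.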

Structure (SMILES)	%Inh
CCCC(=O)Nc1n[nH]c2ncccc12 [SB-601436]	0%
O=C(NOCC1CC1)c1cc(Br)c(F)c(F)c1Nc1ccc(I)cc1Cl	0%
CS(=O)(=O)Nc1ccc(-c2ccnc3[nH]ccc23)cc1 [GSK993273]	0%
Cn1ccc2ncnc(Oc3ccc(NC(=O)Nc4cccc(C(F)(F)F)c4)c(Cl)c3)c21	19%
CN1CCN(CCCNc2nccc(-c3c(-c4ccc(F)cc4)nn4cc(C(N)=O)ccc34)n2)CC1 [GW622475]	0%
O=C(Nc1cccc(C(F)(F)F)c1)c1cccc(Oc2ccc3nccn3n2)c1	0%
COc1ccc(Nc2nccc(N3CCC(NC(=O)c4cccc(C#N)c4)C3)n2)cc1 (stereo not shown) [GSK1379730]	0%
Cc1ccc2c(-c3ccnc(Nc4ccc(C(F)(F)F)cc4)n3)cnn2n1 [GW819776]	0%
CN1CCN(CCNc2nc3cc(Oc4ccc(NC(=O)Nc5cc(C(F)(F)F)ccc5F)cc4)ccc3[nH]2)CC1.Cl.Cl [GW768504]	0%
Cc1n[nH]c2cc(Nc3ccnc(Nc4cccc(CN5CCOCC5)c4)n3)ccc12 [GW682569]	7%
CN(c1ccc2c(c1)nc(NCc1ccc(F)cc1)n2C)c1ccnc(Nc2ccc(CS(C)(=O)=O)cc2)n1.Cl [GW813244]	0%
CCOC(=O)N1CCC(n2cnc(-c3ccc(F)cc3)c2-c2ccnc(N)n2)CC1 [SB-219952]	0%
O=C(Nc1cccc(Oc2ccc3nccn3n2)c1)Nc1cccc(C(F)(F)F)c1	0%
